About 900 (1.7%) of roughly 53,000 compounds showed an effect of 50% or more. The sample as a whole holds a higher share of strong results than the screen did.
Test system: Mycobacterium tuberculosis
Assay: Cornell - Phenotypic assay to identify agents that inhibit growth of Mycobacterium tuberculosis
Assay type: functional
Set-up: scale not given: direction of the effect not stated beside the values
Conditions: 10 mM as filed; unlikely as a test dose

Question: With `O=C(NC1CCCN(Cc2c(F)cccc2F)C1)c1cc[nH]n1` (stereo not drawn) as the compound, how does the “Percent Effect” value read?
Answer: The value was -25.78%.

Question: Which “Percent Effect” value does the source give for `CC(C)Nc1nc(N2CCCC2)nc2c1CN(C)CC2` here?
Answer: The value was 33.38%.

Question: `CN(C)CCNc1cc(-c2ccccc2C(N)=O)c2cc[nH]c2n1` was tested. Which “Percent Effect” value did it give?
Answer: Its value is -19.65%.

Question: How did the “Percent Effect” value turn out when `NC(=O)C1CN(C(=O)Nc2cc(Cl)cc(Cl)c2)CCO1` (stereo not drawn) was run?
Answer: Its value is 103.4%.

Question: With `O=C(O)CC(O)(CC(=O)O)C(=O)O.c1ccc([C@@H]2CN(Cc3ccncc3)C[C@H]2c2cc[nH]n2)cc1` as the compound, how does the “Percent Effect” value read?
Answer: Its value is 17.96%.

Question: Which “Percent Effect” value does the source give for `CCOc1ccccc1N1CCN(C(=O)NCc2cc[nH]n2)CC1` here?
Answer: The value was -20.55%.

Question: How did the “Percent Effect” value turn out when `Cc1noc(CN(CCO)Cc2cc(Br)ccc2F)n1` was run?
Answer: Its value is 29.28%.

Question: `COCC(=O)NC[C@]1(O)CN(Cc2ccc3c(c2)OCCO3)C[C@H]1O` was tested. Which “Percent Effect” value did it give?
Answer: The value was 24.95%.

Question: For `Cc1cnn(C2CCCN(C(=O)c3ccnc(-n4cncn4)c3)C2)c1` (stereo not drawn), which “Percent Effect” value is on record?
Answer: The value was -11.26%.

Question: `O=C(c1ccncc1)N1CCCC(C2=Nc3ccccc3S(=O)(=O)N2)C1` (stereo not drawn) was tested. Which “Percent Effect” value did it give?
Answer: Its value is 43.45%.

Question: With `COc1ccc(S(=O)(=O)N2CCOC(C)(C(N)=O)C2)cc1` (stereo not drawn) as the compound, how does the “Percent Effect” value read?
Answer: The value was 55.81%.

Question: For `COc1ccc(C(NCc2ccc(C#N)cc2)C2CC2)cc1.Cl` (stereo not drawn), which “Percent Effect” value is on record?
Answer: The value was -15.68%.

Question: With `CS(=O)(=O)N1CCCC12CCCN(S(=O)(=O)c1cc(F)cc(F)c1)C2` (stereo not drawn) as the compound, how does the “Percent Effect” value read?
Answer: The value was 2.906%.

Question: How did the “Percent Effect” value turn out when `COc1ccc(F)cc1CN(CC(N)=O)C(C)C` was run?
Answer: The value was -0.4736%.

Question: `NC(=O)C1=NC2=NS(=O)(=O)c3ccccc3N2N1Cc1ccc(Br)cc1` was tested. Which “Percent Effect” value did it give?
Answer: Its value is 106.5%.

Question: For `O=C1CCCN1c1cccc(N2CCC(NCCc3cscn3)CC2)c1`, which “Percent Effect” value is on record?
Answer: Its value is 24.64%.

Question: How did the “Percent Effect” value turn out when `O=C(c1ccc(F)cc1F)N(CC(F)(F)F)C1CCOCC1` was run?
Answer: The value was 37.88%.

Question: For `CC(C)(C)C(=O)N1C[C@@H](F)[C@@H](OCc2nc3ccccc3o2)C1`, which “Percent Effect” value is on record?
Answer: Its value is 16.14%.

Question: `Cn1cccc1C(O)CNC(=O)COc1ccccc1F` (stereo not drawn) was tested. Which “Percent Effect” value did it give?
Answer: Its value is 31.15%.

Question: With `Cc1nc2c(c(NCc3nc4ccccc4s3)n1)CCNCC2` as the compound, how does the “Percent Effect” value read?
Answer: Its value is 90.34%.

Question: With `CC(C)(O)C1CCCN(C(=O)Nc2nc(-c3ccccc3)ns2)C1` (stereo not drawn) as the compound, how does the “Percent Effect” value read?
Answer: Its value is 24.52%.

Question: How did the “Percent Effect” value turn out when `Cc1nc(C)n(CC2CCCN2Cc2nc3ccccc3c(=O)[nH]2)n1` (stereo not drawn) was run?
Answer: Its value is -38.81%.

Question: With `NC(=O)c1ccc(NC(=O)Cn2cc(I)cn2)cc1` as the compound, how does the “Percent Effect” value read?
Answer: The value was 12.21%.

Question: For `O=C(Nc1cccnc1)[C@H]1C[C@H]2OCC[C@H]2N(Cc2ccc(F)cc2)C1.O=C(O)C(F)(F)F.O=C(O)C(F)(F)F`, which “Percent Effect” value is on record?
Answer: The value was 11.11%.

Question: For `CCS(=O)(=O)N1CCCn2cnc(COc3cccnc3)c2C1.O=C(O)C(F)(F)F`, which “Percent Effect” value is on record?
Answer: The value was 13.68%.

Question: With `CCOc1cccc2c1OCC(C(=O)NS(=O)(=O)c1c(C)noc1C)=C2` as the compound, how does the “Percent Effect” value read?
Answer: Its value is 106%.

Question: Which “Percent Effect” value does the source give for `CC(C)S(=O)(=O)CC(=O)NCC(Cc1ccc(F)cc1)C(N)=O` (stereo not drawn) here?
Answer: Its value is 7.629%.

Question: `Cc1cnc(N2C(=O)CSC2c2ccccc2)s1` (stereo not drawn) was tested. Which “Percent Effect” value did it give?
Answer: Its value is 7.465%.

From ChEMBL document CHEMBL3988442, “University of Dundee, Small-Polar-MMV Screening Library” (2021)
